From PubChem BioAssay AID1852 (Sanford-Burnham Center for Chemical Genomics, 2009)
Out of some 2,500 compounds screened, about 1,100 (44%) were called active.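 How the source made its calls: active means inhibition above 50% at 4 µM in the single-point screen; inactive means inhibition of 50% or less.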 The set was probably picked from earlier hits. The list shows a part of the results.

Test: blockers of TNF-a NF-kB luciferase induction – cell-based, HEK293T NF-kB-Luc, luminescence, selectivity assay for NOD1/NOD2 signaling inhibitor project, primary screen (AID 1852)
Settings: TNF-a induced, 14 h, at 4 µM, hits give high values

inhibition, active:
COc1cc(Cl)c(C)cc1NC(=O)CN(C)Cc1cccc(OC)c1OC 57.5%
O=C(Nc1ccc(N2CCN(C(=O)c3ccccc3F)CC2)cc1)c1cncc(Br)c1 72.9%
Nc1cc2ccncc2c2ccccc12 90.8%
Cc1cc(NC(c2cccnc2)c2ccc3cccnc3c2O)no1 (stereo unspecified) 99.8%
c1ccc(CCc2nn3c(-c4ccncc4)nnc3s2)cc1 82.6%
COc1cc(C(=O)NCCOc2cc(C)ccc2C(C)C)cc(OC)c1OC 52.4%
COc1cccc(N=Nc2c(N)[nH]n3c(=O)cc(-c4ccccc4)nc23)c1 75.4%
O=C(CCl)Nc1ccc(Sc2ccc(NC(=O)CCl)cc2)cc1 81.3%
C=CCN(CC=C)C(=S)NC(=O)c1ccc(-c2ccccc2)cc1 104%
Cc1nc2ccc(NC(=O)c3cccc(S(=O)(=O)N(C)c4ccccc4)c3)cc2s1 53.4%
O=S1(=O)C=C(Sc2nnc(-c3ccccc3)o2)c2ccccc21 70.6%
COc1ccc(NC(=O)/C(Cl)=C(/Cl)S(=O)Cc2ccc(C)cc2)cn1 (stereo unspecified) 105%
O=C(N/N=C/c1ccccn1)c1cc(-c2ccc(Cl)cc2)nc2ccccc12 104%
Oc1c(Cl)cc(Cl)c2cccnc12 102%
CCCN(CCC)c1ncnc2nc[nH]c12 83.4%

inhibition, inactive:
COc1ccc(N2CCN(S(=O)(=O)c3ccc4c(c3)NC(=O)C(C)S4)CC2)cc1 (stereo unspecified) 23.6%
Cc1ccccc1Nc1nc(N)nc(CCl)n1 24.8%
Cc1cc(F)ccc1S(=O)(=O)Nc1ccccc1C(=O)Nc1ccccc1-c1nc2ccccc2[nH]1 1.4%
COc1ccc(-c2cc(C)no2)cc1S(=O)(=O)N1CCN(c2ccccc2F)CC1 49.7%
COc1ccc(CCNS(=O)(=O)c2ccc(Br)s2)cc1 35%
O=C(CCl)Nc1cccc(S(=O)(=O)N2CCCCCC2)c1 30.6%
Cc1ccccc1Cn1c(C)nc2ccccc21 32%
Cc1ccc(NC(=O)c2ccc(S(=O)(=O)NCC3CCCO3)cc2)cc1C (stereo unspecified) 4.7%
O=C(CN1CCN(c2cccc(Cl)c2)CC1)Nc1ccc(S(=O)(=O)N2CCOCC2)cc1 23.3%
O=C1c2cccc(OCC(=O)N3CCCc4ccccc43)c2CCN1Cc1ccc(Br)cc1 -77.8%
C=CCn1c(O)c(N=NC(=S)Nc2cccc(C)c2)c2ccccc21 8.8%
Cc1ccc(-c2n[nH]c(=S)n2/N=C/c2ccncc2)cc1 4.6%
S=C(NCCc1ccc(Cl)cc1)Nc1ccc(Cl)cc1Cl -10.9%
CC(=O)c1ccc(NC(=O)c2noc3c2CCC3)cc1 35.4%
C/C(=N\NC(=O)c1ccc2c(c1)OCCO2)c1ccccc1 14%
COc1cc(/C=C2\C(=N)N3N=C(S(C)(=O)=O)SC3=NC2=O)ccc1OCCOc1ccccc1C -26.4%
